From PubChem BioAssay (NCATS)
Inconclusive results are not listed. Calls of active or inactive are those of the source. Calls come from the whole dose curve; as a rule, active = well fitted cell-killing curve with a large enough effect; inconclusive = small, poorly fitted or top-dose-only effect, or effect the other way; inactive = flat fitted curve, though single readings scatter.

Legend:
Test in all cases: Primary qHTS to identify gynecologic anti-cancer compounds using libraries of approved drugs and bioactive compounds (AID 1345084); note: nearly all actives have a fitted effect of over 55% in size
C33A = settings: Gynecologic cancer cell panel viability, ATPlite luminescence, 48 h; series mostly up to 57.5 µM
In short: (§1)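 Cells, 1,000 per well, were allowed to settle for 16 h at 37 C before compound addition. Five concentrations were tested for 48 h, and viability was read by ATPlite luminescence after 15 min at room temperature.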

CAOV3 = settings: Gynecologic cancer cell panel viability, ATPlite luminescence, 48 h; series mostly up to 57.5 µM
In short: as §1

CASKI = settings: Gynecologic cancer cell panel viability, ATPlite luminescence, 48 h; series mostly up to 57.5 µM
In short: as §1

Es-2 = settings: Gynecologic cancer cell panel viability, ATPlite luminescence, 48 h; series mostly up to 57.5 µM
In short: as §1

HeLa = settings: Gynecologic cancer cell panel viability, ATPlite luminescence, 48 h; series mostly up to 57.5 µM
In short: as §1

Hek293T = settings: Gynecologic cancer cell panel viability, ATPlite luminescence, 48 h, control line for the selectivity index; series mostly up to 57.5 µM
In short: as §1

JEG-3 = settings: Gynecologic cancer cell panel viability, ATPlite luminescence, 48 h; series mostly up to 57.5 µM
In short: as §1

OV90 = settings: Gynecologic cancer cell panel viability, ATPlite luminescence, 48 h; series mostly up to 57.5 µM
In short: as §1

PA-1 = settings: Gynecologic cancer cell panel viability, ATPlite luminescence, 48 h; series mostly up to 57.5 µM
In short: as §1

SKOV3 = settings: Gynecologic cancer cell panel viability, ATPlite luminescence, 48 h; series mostly up to 57.5 µM
In short: as §1

Tov-21-G = settings: Gynecologic cancer cell panel viability, ATPlite luminescence, 48 h; series mostly up to 57.5 µM
In short: as §1

Tov112D = settings: Gynecologic cancer cell panel viability, ATPlite luminescence, 48 h; series mostly up to 57.5 µM
In short: as §1
% is set by controls: 0 for no effect and ±100 for the full control effect.

CC1CCC2(C)C(CC(O)C(O)C23CO3)C1(C)CCC1=CC(=O)OC1O (centres undefined)
inactive: Potency (C33A) | Potency (CAOV3) | Potency (CASKI) | Potency (Es-2) | Potency (HeLa) | Potency (Hek293T) | Potency (JEG-3) | Potency (OV90) | Potency (PA-1) | Potency (SKOV3) | Potency (Tov-21-G) | Potency (Tov112D)

CC1=C2C(=O)C=C(CO)[C@@H]2[C@H]2OC(=O)[C@H](C)[C@@H]2[C@@H](O)C1
inactive: Potency (C33A) | Potency (CAOV3) | Potency (CASKI) | Potency (Es-2) | Potency (HeLa) | Potency (Hek293T) | Potency (JEG-3) | Potency (OV90) | Potency (PA-1) | Potency (SKOV3) | Potency (Tov-21-G) | Potency (Tov112D)

CC1(C)CCC(C)(C)c2cc3c(cc21)Sc1ccccc1N=C3c1ccc(C(=O)O)cc1
inactive: Potency (C33A) | Potency (CAOV3) | Potency (CASKI) | Potency (Es-2) | Potency (HeLa) | Potency (Hek293T) | Potency (JEG-3) | Potency (OV90) | Potency (PA-1) | Potency (SKOV3) | Potency (Tov-21-G) | Potency (Tov112D)

CC(=O)O[C@@H]1C[C@@]23C[C@@]24CC[C@H](OC2OC[C@@H](O)[C@H](O)[C@H]2O)C(C)(C)[C@@H]4CC[C@H]3[C@]2(C)CC3OC4(C[C@@H](C)C3[C@@]12C)OCC1(C)OC14 (some centres undefined)
inactive: Potency (C33A) | Potency (CAOV3) | Potency (CASKI) | Potency (Es-2) | Potency (HeLa) | Potency (Hek293T) | Potency (JEG-3) | Potency (OV90) | Potency (PA-1) | Potency (SKOV3) | Potency (Tov-21-G) | Potency (Tov112D)

CC1CC(O)C2(C)C(C(=O)O)=CCCC2C1(C)CCc1ccoc1 (centres undefined)
inactive: Potency (C33A) | Potency (CAOV3) | Potency (CASKI) | Potency (Es-2) | Potency (HeLa) | Potency (Hek293T) | Potency (JEG-3) | Potency (OV90) | Potency (PA-1) | Potency (SKOV3) | Potency (Tov-21-G) | Potency (Tov112D)

CN1CC[C@@H](NC(=O)Nc2ccc(C#N)cc2)C[C@@H]1c1nc2ccccc2[nH]1
inactive: Potency (C33A) | Potency (CAOV3) | Potency (CASKI) | Potency (Es-2) | Potency (HeLa) | Potency (Hek293T) | Potency (JEG-3) | Potency (OV90) | Potency (PA-1) | Potency (SKOV3) | Potency (Tov-21-G) | Potency (Tov112D)

C=C1[C@@H]2[C@H]3OC(=O)C(=C)[C@@H]3CC[C@@](C)(O)[C@@H]2C[C@@H]1O[C@@H]1O[C@H](CO)[C@@H](O)[C@H](O)[C@H]1O
inactive: Potency (C33A) | Potency (CAOV3) | Potency (CASKI) | Potency (Es-2) | Potency (HeLa) | Potency (Hek293T) | Potency (JEG-3) | Potency (OV90) | Potency (PA-1) | Potency (SKOV3) | Potency (Tov-21-G) | Potency (Tov112D)

C[C@@H]1CC[C@]2(C(=O)O)CC[C@]3(C)C(=CCC4[C@]5(C)C(CC[C@]43C)C(C)(C)[C@@H](O)[C@H](O)[C@@H]5O)C2[C@]1(C)O (some centres undefined)
inactive: Potency (C33A) | Potency (CAOV3) | Potency (CASKI) | Potency (Es-2) | Potency (HeLa) | Potency (Hek293T) | Potency (JEG-3) | Potency (OV90) | Potency (PA-1) | Potency (SKOV3) | Potency (Tov-21-G) | Potency (Tov112D)

COCCCNCC1COc2ccccc2O1 (centres undefined)
inactive: Potency (C33A) | Potency (CAOV3) | Potency (CASKI) | Potency (Es-2) | Potency (HeLa) | Potency (Hek293T) | Potency (JEG-3) | Potency (OV90) | Potency (PA-1) | Potency (SKOV3) | Potency (Tov-21-G) | Potency (Tov112D)

C=C(C)C(C)C1OC23CC4(CO2)C(CCC2C5(C)CCC(OC6OCC(O)C(OC7OC(CO)C(O)C(OC8OCC(O)C(O)C8O)C7O)C6OC6OC(CO)C(O)C6O)C(C)(C)C5CCC24C)C3C(C)(O)C1OC(C)=O (centres undefined)
inactive: activity change, negative = cytotoxicity (C33A) 2.75% [at 11.6 µM] | activity change, negative = cytotoxicity (CAOV3) 4.55% [at 11.6 µM] | activity change, negative = cytotoxicity (CASKI) 5.79% [at 11.6 µM] | activity change, negative = cytotoxicity (Es-2) 0.0055% [at 11.6 µM] | activity change, negative = cytotoxicity (HeLa) 1.27% [at 11.6 µM] | activity change, negative = cytotoxicity (Hek293T) 12% [at 11.6 µM] | activity change, negative = cytotoxicity (JEG-3) -1.98% [at 11.6 µM] | activity change, negative = cytotoxicity (OV90) -0.379% [at 11.6 µM] | activity change, negative = cytotoxicity (PA-1) -1.12% [at 11.6 µM] | activity change, negative = cytotoxicity (SKOV3) 3.59% [at 11.6 µM] | activity change, negative = cytotoxicity (Tov-21-G) 1.52% [at 11.6 µM] | activity change, negative = cytotoxicity (Tov112D) 5.61% [at 11.6 µM]

CC(O)(CC(=O)O)CC(=O)O[C@@H]1[C@@H](O)[C@H](OCCc2ccccc2)O[C@H](CO)[C@H]1O (some centres undefined)
inactive: Potency (C33A) | Potency (CAOV3) | Potency (CASKI) | Potency (Es-2) | Potency (HeLa) | Potency (Hek293T) | Potency (JEG-3) | Potency (OV90) | Potency (PA-1) | Potency (SKOV3) | Potency (Tov-21-G) | Potency (Tov112D)

C=C(C)[C@H]1C[C@@H](O)C(=C)CC[C@@H](O)C(=C)[C@@H](O)C1
inactive: Potency (C33A) | Potency (CAOV3) | Potency (CASKI) | Potency (Es-2) | Potency (HeLa) | Potency (Hek293T) | Potency (JEG-3) | Potency (OV90) | Potency (PA-1) | Potency (SKOV3) | Potency (Tov-21-G) | Potency (Tov112D)
